PubChem BioAssay
The other results are listed elsewhere or left out. Activity calls are given as the source filed them.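 The calls were made as follows, unless noted: active = mean inhibition across triplicate wells above the cutoff set by the earlier primary insulin-degrading enzyme screen (cut at about 16% in these data); inactive = the rest.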

Molecular target: Oxytocin receptor (Homo sapiens) (UniProt P30559)
Test: oxytocin receptor activation, retest of hits – fluorescence, CHO-OTR cells, triplicate, confirmation (AID 434963;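 active = mean activation above about 20% derived from the earlier single-dose screen, limit read from the data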;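 also: peak over minimum fluorescence ratio per well during a 100 second FLIPR read; 0% = DMSO alone and 100% = oxytocin high control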)
Conditions: Fluo-8 calcium fluorescence, agonist, at 3 µM, active compounds read high

Sequence of Oxytocin receptor (Homo sapiens) (P30559 whole entry, looked up): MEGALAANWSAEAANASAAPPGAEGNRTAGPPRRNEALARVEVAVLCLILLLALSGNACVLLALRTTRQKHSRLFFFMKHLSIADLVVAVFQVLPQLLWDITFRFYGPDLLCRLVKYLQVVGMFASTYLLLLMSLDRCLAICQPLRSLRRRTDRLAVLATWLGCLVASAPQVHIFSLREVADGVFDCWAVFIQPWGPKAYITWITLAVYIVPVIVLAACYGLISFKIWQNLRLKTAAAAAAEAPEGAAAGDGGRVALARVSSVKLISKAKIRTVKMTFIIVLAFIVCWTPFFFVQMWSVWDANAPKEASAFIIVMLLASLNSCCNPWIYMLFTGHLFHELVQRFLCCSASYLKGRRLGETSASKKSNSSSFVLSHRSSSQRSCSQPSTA

Row | SMILES | activation
1 | CCc1ccc(-c2nn(-c3ccccc3)cc2CSC(=N)N)cc1 | 11% (inactive)
2 | CCOc1ccc(Cn2nnc(C(=O)Nc3ccc(OC)cc3OC)c2N)cc1 | 16.4% (inactive)
3 | Cc1cc(S(=O)(=O)c2cc3ccc(O)c(C)c3oc2=O)ccc1F | 16% (inactive)
4 | CN(C)S(=O)(=O)c1ccc(Oc2ccc(S(=O)(=O)N(C)C)cc2)cc1 | 11.7% (inactive)
5 | COc1ccc(NS(=O)(=O)c2ccc(Oc3c(C#N)cccc3C#N)cc2)cc1 | 17.5% (inactive)
6 | COc1cc(/C=C2/SC(=S)N(Cc3ccccc3)C2=O)cc(OC)c1O | 29.3% (active)

Molecular target: Vasopressin V1a receptor (Homo sapiens) (UniProt P37288)
Sequence (P37288 whole entry, looked up): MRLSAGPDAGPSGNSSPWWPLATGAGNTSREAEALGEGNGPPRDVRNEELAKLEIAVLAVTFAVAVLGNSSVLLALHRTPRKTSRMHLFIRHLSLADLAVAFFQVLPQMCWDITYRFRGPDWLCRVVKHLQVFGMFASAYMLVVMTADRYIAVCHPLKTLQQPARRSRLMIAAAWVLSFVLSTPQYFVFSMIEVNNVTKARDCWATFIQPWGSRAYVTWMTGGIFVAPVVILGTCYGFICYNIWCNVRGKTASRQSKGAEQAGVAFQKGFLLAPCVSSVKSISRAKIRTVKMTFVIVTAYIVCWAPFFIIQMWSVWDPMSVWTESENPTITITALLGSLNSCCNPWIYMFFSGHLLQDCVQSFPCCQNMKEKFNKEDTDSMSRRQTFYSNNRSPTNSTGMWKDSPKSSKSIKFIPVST
Test: activators of vasopressin V1R in CHO cells – cell-based, triplicate, fluorescence, counter-screen for OXTR agonist project (AID 434991;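 active = mean activation over triplicate exceeds the hit threshold set in the earlier primary screen, cut at about 20% in these data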;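 also: peak over basal fluorescence ratio within a 100 second read; 0% = DMSO alone and 100% = 3 nM vasopressin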)
Conditions: Fluo-8 calcium fluorescence, at 3 µM, active compounds read high

Row | SMILES | activation
7 | CCc1ccc(-c2nn(-c3ccccc3)cc2CSC(=N)N)cc1 | 7.29% (inactive)
8 | CCOc1ccc(Cn2nnc(C(=O)Nc3ccc(OC)cc3OC)c2N)cc1 | 14.5% (inactive)
9 | Cc1cc(S(=O)(=O)c2cc3ccc(O)c(C)c3oc2=O)ccc1F | 13.1% (inactive)
10 | CN(C)S(=O)(=O)c1ccc(Oc2ccc(S(=O)(=O)N(C)C)cc2)cc1 | 11.1% (inactive)
11 | COc1ccc(NS(=O)(=O)c2ccc(Oc3c(C#N)cccc3C#N)cc2)cc1 | 13.7% (inactive)
12 | COc1cc(/C=C2/SC(=S)N(Cc3ccccc3)C2=O)cc(OC)c1O | 38.2% (active)

Molecular target: Insulin-degrading enzyme (Homo sapiens) (UniProt P14735)
Sequence (P14735 whole entry, looked up): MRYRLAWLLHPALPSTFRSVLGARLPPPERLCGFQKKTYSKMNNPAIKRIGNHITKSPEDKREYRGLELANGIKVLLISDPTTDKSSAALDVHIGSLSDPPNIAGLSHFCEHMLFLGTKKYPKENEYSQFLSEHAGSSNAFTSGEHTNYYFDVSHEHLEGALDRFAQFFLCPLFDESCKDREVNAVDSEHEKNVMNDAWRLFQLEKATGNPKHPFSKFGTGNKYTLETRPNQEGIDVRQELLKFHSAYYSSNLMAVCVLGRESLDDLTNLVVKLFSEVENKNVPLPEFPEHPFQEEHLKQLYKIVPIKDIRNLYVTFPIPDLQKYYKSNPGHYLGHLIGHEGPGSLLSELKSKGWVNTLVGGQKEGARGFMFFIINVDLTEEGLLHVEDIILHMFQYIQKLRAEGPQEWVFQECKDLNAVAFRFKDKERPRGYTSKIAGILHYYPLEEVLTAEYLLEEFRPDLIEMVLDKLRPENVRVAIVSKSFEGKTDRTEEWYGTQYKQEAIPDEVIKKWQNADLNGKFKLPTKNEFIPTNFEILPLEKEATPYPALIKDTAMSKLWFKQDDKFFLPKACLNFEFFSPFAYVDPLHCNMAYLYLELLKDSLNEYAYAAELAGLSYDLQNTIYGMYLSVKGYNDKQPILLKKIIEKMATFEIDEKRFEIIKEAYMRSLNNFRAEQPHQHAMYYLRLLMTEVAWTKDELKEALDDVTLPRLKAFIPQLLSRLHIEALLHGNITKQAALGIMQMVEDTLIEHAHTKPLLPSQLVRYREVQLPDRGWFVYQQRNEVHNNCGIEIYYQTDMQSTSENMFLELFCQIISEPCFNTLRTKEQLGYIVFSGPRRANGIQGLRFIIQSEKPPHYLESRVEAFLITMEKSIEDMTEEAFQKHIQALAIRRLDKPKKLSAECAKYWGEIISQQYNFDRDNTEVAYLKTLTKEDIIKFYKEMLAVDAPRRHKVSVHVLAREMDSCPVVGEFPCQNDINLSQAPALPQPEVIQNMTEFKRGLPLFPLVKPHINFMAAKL
Test: cellular IDE Abeta-cleavage inhibition – fluorescence polarization, HEK cells, FAbetaB substrate, confirmation (AID 435028);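 also: 0% = DMSO wells and 100% = 60 µM reference IDE inhibitor Ii1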
Conditions: at 5.59 µM, active compounds read high

Row | SMILES | inhibition
13 | COc1ccc(N2CCN(C(=O)/C(C#N)=C/c3ccccc3)CC2)cc1 | 8.71% (inactive)
14 | CCOC(=O)CC1C(=O)NCCN1c1nc2c(C)cccn2c(=O)c1/C=C1\SC(=S)N(C(C)CC)C1=O (configuration not stated) | 27.1% (active)
15 | CC(C(=O)c1ccc(-c2ccccc2)cc1)[n+]1cccc(Br)c1 (configuration not stated) | 16.4% (active)
16 | Cc1cc(Cl)ccc1OCCCC(=O)NCc1ccncc1 | 7.81% (inactive)
17 | O=C(Nc1ccc(Cl)c(Cl)c1)N1CC=C(c2ccccc2)CC1 | 4.7% (inactive)
18 | Cn1c2ccccc2c2cc(/C=C(\NC(=O)c3ccccc3)C(=O)NCC(=O)O)ccc21 | 17.3% (active)
19 | CCCCc1cc(=O)oc2c(C)c(OCC(=O)N3CCC(C(N)=O)CC3)ccc12 | 8.74% (inactive)
20 | O=C(C1=C[C@H](c2coc3ccccc3c2=O)C[C@H](OCc2ccc(CO)cc2)O1)N1CCN(Cc2ccccc2)CC1 | 2.63% (inactive)
21 | NC(=O)c1c(Nc2nc3c(F)cccc3s2)sc2c1CCCC2 | 12.7% (inactive)
22 | CC(=O)c1cc(NC(=O)c2ccccc2)c(=O)oc1/C=C/N(C)C | 31% (active)
23 | Cc1c(-c2cccc(Cl)c2)nc2ccccc2c1C(=O)OCC(=O)N(C)C1CCS(=O)(=O)C1 (configuration not stated) | 16.9% (active)
24 | O=C(Nc1ccc(Sc2ccc(Br)cc2)cc1)c1ccco1 | 14.3% (inactive)
25 | O=C(N/N=C/c1ccc(OC(=O)c2ccccc2Cl)cc1)c1ccc(O)cc1 | 4.51% (inactive)
26 | CCCc1nc(SCC(=O)Nc2ccc(S(=O)(=O)N(C)C)cc2)c2ccccc2n1 | 6.74% (inactive)
27 | Cc1nn(C)cc1C(=O)c1ccccc1 | 3.52% (inactive)
28 | N#C/C(=C\c1ccc(N2CCOCC2)o1)C(=O)N1CCOCC1 | 14.7% (inactive)
29 | COc1cc(/C=C(\C#N)c2nc3ccccc3[nH]2)ccc1O | 134% (active)
30 | O=C(CCc1ccc(S(=O)(=O)N2CCOCC2)cc1)Nc1ccc2ccccc2c1 | 8.6% (inactive)

Row | SMILES | inhibition
31 | Cc1cccc(-n2c(Cc3cc(=O)[nH]c(=O)[nH]3)nnc2SCC(=O)Nc2cccc(C(F)(F)F)c2)c1 | 6.02% (inactive)
32 | Cc1c(C(=O)Nc2cccc(-c3nnc4n3CCCCC4)c2)oc2ccccc12 | 5.89% (inactive)
33 | CS(=O)(=O)N(Cc1ccccc1)c1ccc(C(=O)NN=C2CCCCCC2)cc1 | 3.28% (inactive)
34 | CCN1/C(=C/c2ccc3ccc(C)cc3[n+]2CC)Sc2ccccc21 | 55.5% (active)
35 | Cc1cccc(N2CCN(C(=O)c3cccc(N4C(=O)C5C6C=CC(C6)C5C4=O)c3)CC2)c1C (configuration not stated) | 31.1% (active)
36 | CN1/C(=c2/s/c(=C3/C(=O)N(c4ccccc4)NC3=Nc3ccccc3)n(C)c2=O)C(C)(C)c2ccccc21 | 8.19% (inactive)
37 | CN(C)c1ccc(/C=C2\NC(=S)N(Cc3ccccc3)C2=O)cc1 | 135% (active)
38 | CC1(C)Cc2cccc(OCC(=O)N3CCN(c4ccc([N+](=O)[O-])cc4)CC3)c2O1 | 4.72% (inactive)
39 | CCCC(=O)Nc1c(O)c2ccccc2[nH]c1=O | 2.78% (inactive)
40 | COc1cc(/C=C2/SC(=S)N(Cc3ccccc3)C2=O)cc(OC)c1O | 142% (active)
41 | CCOc1cc2c(Cl)ncnc2c(OCC)c1OCC | 4.73% (inactive)
42 | CCC(=C/c1sc2ccc3ccccc3c2[n+]1C)/C=C1\Sc2ccc3ccccc3c2N1C | 13.4% (inactive)
43 | Cc1ccc2c(c1)c1ncnc(N3CCc4ccccc4C3)c1n2C | 14% (inactive)
44 | CCN(CC)c1ccc2cc(C(N)=O)/c(=N\NC(=O)c3ccncc3)oc2c1 | 85.5% (active)
45 | O=C(/C=C/c1ccc(OCc2c(F)cccc2Cl)cc1)N1CCOCC1 | 12.4% (inactive)
46 | C=CCC1=C/C(=C\c2c(N)n3nc(CC(=O)N4CCOCC4)sc3nc2=O)C=C(OC)C1=O | 25.9% (active)
47 | Oc1ccc(-c2onc3ccc(Cl)cc23)cc1 | 101% (active)
